Assay [1] concerns the target Cellular tumor antigen p53 (Homo sapiens) (UniProt P04637). The assay is described as follows: TOX21_p53_BLA_p3_ratio: Tox21 HCT-116 p53 Agonism Beta-lactamase Assay, Ratio, Phase 3 (AID 2283596). The method, boiled down: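 Cells were seeded at 4000/well, rested 5 h at 37C, then dosed with DMSO compound solutions (217-fold dilution) for 16 h. CCF4-AM substrate was loaded for 2 h at room temperature, and the 460/530 nm emission ratio was fitted for gain of signal versus DMSO.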

The nature of assay [2]: TOX21_p53_BLA_p4_viability: Viability Assessment in the Tox21 HCT-116 p53 Agonism Beta-lactamase Assay, Phase 4 (AID 2283597).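 Further: hits lower the luminescence signal meaning cytotoxicity.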 In outline:
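Viability is taken as cellular ATP: after 16 h compound exposure of HCT116 cells and a 2 h room-temperature CCF4-AM substrate step, CellTiter-Glo reagent is added and luminescence is measured 30 min later.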

The nature of assay [3]: TOX21_p53_BLA_p5_viability: Viability Assessment in the Tox21 HCT-116 p53 Agonism Beta-lactamase Assay, Phase 5 (AID 2283600). In outline:
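Viability is taken from cellular ATP content, measured by luciferase luminescence in the same wells after the beta-lactamase ratio read. Cells are seeded at 4000 per well and exposed to DMSO-dissolved compounds, diluted 217-fold, for 16 h.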

For assay [4], the target named is Cellular tumor antigen p53 (Homo sapiens) (UniProt P04637). The assay is described as follows: TOX21_p53_BLA_p4_ratio: Tox21 HCT-116 p53 Agonism Beta-lactamase Assay, Ratio, Phase 4 (AID 2283601). The method, boiled down:
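HCT116 cells carrying an inducible beta-lactamase reporter were plated at 4000 cells/well, rested 5 h, then exposed to compounds in DMSO (217-fold dilution) for 16 h at 37C. CCF4-AM substrate was loaded 2 h at room temperature; 460/530 nm emission ratio scored gain-of-signal versus DMSO.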

For assay [5] the target is unchanged. The assay is described as follows: TOX21_p53_BLA_p5_ratio: Tox21 HCT-116 p53 Agonism Beta-lactamase Assay, Ratio, Phase 5 (AID 2283599). The method, boiled down: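 HCT-116 cells carrying a p53-inducible beta-lactamase reporter were seeded at 4000 cells/well and dosed after 5 h with compound in DMSO (217-fold dilution). After 16 h at 37C, CCF4-AM substrate was added for 2 h, and the 460/530 nm emission ratio was scored as gain-of-signal versus DMSO.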

A short description of assay [6]: Tanguay_ZF_120hpf_MORT_legacy: (Legacy) Oregon State University Tanguay Lab 120 Hour Post-fertilization zebrafish Assay for Mortality (AID 2283633).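 Further: fitted as increase in binary mortality versus DMSO negative control.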 The method, boiled down:
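Mortality endpoint from a multiplexed whole-embryo zebrafish screen. Dechorionated wild-type embryos received compound at 6 hpf and remained under static exposure at 28C until 120 hpf, with death noted as a present/absent call.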

A short description of assay [7]: Tanguay_ZF_120hpf_YSE_legacy: (Legacy) Oregon State University Tanguay Lab 120 Hour Post-fertilization zebrafish Assay for Yolk Sac Edema (AID 2283634). The method, boiled down: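 Readout: presence or absence of yolk sac edema at 120 hpf, fitted upward against DMSO controls. Exposure ran statically from 6 hpf in dechorionated embryos kept at 28C.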
Assay [8] in a line: Tanguay_ZF_120hpf_AXIS_legacy: (Legacy) Oregon State University Tanguay Lab 120 Hour Post-fertilization zebrafish Assay for Body Axis Malformation (AID 2283635). The method, boiled down:
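Static 6–120 hpf chemical exposure of dechorionated wild-type 5D zebrafish, one per well at 28C; morphology endpoint scored binary at 120 hpf relative to DMSO control.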

The text below walks through data of PubChem BioAssay (EPA / NIEHS).

Broadly, the AC50 is the concentration at which the activity in the assay is half-maximal.

Molecules are shown by their SMILES. Inconclusive results are not listed. Activity calls are given as the source filed them. How the source made its calls: active means hit-call score of the fitted dose curve at least 0.9, where 1 is the maximum; inconclusive means response in the unintended direction; inactive means score below 0.9.

Sequence of Cellular tumor antigen p53 (Homo sapiens) (P04637 whole entry, looked up): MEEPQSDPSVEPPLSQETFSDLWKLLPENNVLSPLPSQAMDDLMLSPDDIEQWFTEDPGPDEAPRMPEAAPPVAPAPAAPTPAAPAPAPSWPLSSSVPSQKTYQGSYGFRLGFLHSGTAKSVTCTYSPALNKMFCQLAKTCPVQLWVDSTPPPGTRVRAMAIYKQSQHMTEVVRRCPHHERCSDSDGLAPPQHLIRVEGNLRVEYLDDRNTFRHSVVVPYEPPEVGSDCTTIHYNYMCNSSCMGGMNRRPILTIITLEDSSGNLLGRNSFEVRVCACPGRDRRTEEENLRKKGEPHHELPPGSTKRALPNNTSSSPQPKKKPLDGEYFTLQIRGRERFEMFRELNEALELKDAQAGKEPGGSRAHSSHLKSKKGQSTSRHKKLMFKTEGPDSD

Take `c1ccc(-c2cccc(-c3ccccc3)c2)cc1`: the result in assay [1], in assay [2], in assay [3] and in assay [4] was inactive.

For the compound `COc1ccc(N)cc1`, the outcome in assay [2], in assay [5], in assay [3] and in assay [4] was inactive.

For `Oc1cc(Cl)c(Cl)cc1Cl`, the AC50 in assay [6] is 24.9 µM (active). For the same compound, the outcome in assay [7] and in assay [8] was inactive.

For the compound `CCOC(=O)OC1=C(c2cc(C)ccc2C)C(=O)NC12CCC(OC)CC2` (stereo not drawn), the AC50 in assay [1] is 52.6 µM (active); in assay [4], 54.7 µM (active). Besides, the outcome in assay [2] and in assay [3] was inactive.

For `Oc1c(Cl)cc(Cl)cc1Cl`, in assay [6], the AC50 is 24.9 µM (active). Besides, the compound was classed as inactive in assay [7] and in assay [8].
